# Reference: the supplement of paper PMC6555819
# How the values were obtained:
# Test in all cases: PBM binding z-score (relative to random genomic background probes); higher = stronger binding; sequences stand for … in GC…GCGATTGACAGCGTAGAATGAAGG
# [1] = test system: RARb homodimer (NR concentration 270 nM)
# Outline: (§1)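 For binding z-scores, the reference was random background probes on custom Agilent 4×180K protein-binding microarrays. These arrays were incubated 1 h with ligand-free nuclear receptor dimers in PBS pH 7.4, 2% milk, 0.02% Triton X-100, 1 mM DTT, 0.2 mg/mL BSA and 0.4 mg/ml salmon testes DNA. Fluorescence was scanned after antibody detection of each partner (one per run) and regression-normalized.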
# [2] = test system: RARg:RXRa (NR concentration 270 nM, RXRa partner concentration 90 nM)
# Outline: as §1
# [3] = test system: RARg homodimer (NR concentration 270 nM)
# Outline: as §1
# [4] = test system: RXRa DBDmut IVT, anti-RXR (DBD mutation: RXRa K156A/R161A, NR concentration 90 nM)
# Outline: as §1
# [5] = test system: RXRa homodimer (NR concentration 180 nM)
# Outline: as §1
# [6] = test system: THRa:RXRa (NR concentration 90 nM, RXRa partner concentration 90 nM)
# Outline: as §1
# [7] = test system: THRa homodimer (NR concentration 90 nM)
# Outline: as §1
# [8] = test system: VDR homodimer (NR concentration 270 nM)
# Outline: as §1
Sequence,PBM binding z-score [1],PBM binding z-score [2],PBM binding z-score [3],PBM binding z-score [4],PBM binding z-score [5],PBM binding z-score [6],PBM binding z-score [7],PBM binding z-score [8]
ATCTGTAGGTAAAGTTCAGTGAAAGATCGATAGA,2.24,1.86,2.25,1.35,1.16,0.595,-0.247,1.83
TAGCCTAGGTCAGCTCGGGCCAGTATACGCTATA,2.59,3.06,4.25,-0.297,1.54,4.27,0.31,-0.788
AGAACGAGGTTAAGATCAGGGAAACAGAATACAT,1.12,2.15,1.62,1.03,2.45,2.36,0.55,0.771
GTTAGCAGGCCATTTGGGTCACTCAATGACGGGC,1.8,1.15,1.5,0.133,0.847,1.79,0.575,0.779
GCTATTAGCTGAAAGGGCAACCGAATGATTCTCG,1.53,0.817,0.974,0.616,0.703,0.363,-0.714,-0.0197
TAGCCTAGGTCATTAAGGGGCCAGTATAGAAAGC,3.1,5.12,3.99,1.36,2.52,2.9,0.623,0.937
CCCAGTAGGTTATGGGGCATTCAGGCAACGGTGA,0.987,0.653,0.48,-1.2,0.869,0.512,-0.000965,0.0729
AGAACGAGGGCACGCTGAGTTGATAGGAGAGTAG,1.22,1.93,1.99,1.77,1.35,1.82,0.0402,1.76
CAAACTATGTCACAGAGGTCAAAGTCCGTGCGTA,4.82,5.68,5.01,2.12,6.58,3.83,1.89,4.59
GAAACAGGGTCAGCTAGAGGCCAGAGTATGGAAA,3.26,6.78,4.43,1.52,4.28,3.13,0.117,0.821
ATCGAAAGGTCGAAGGTAAGTATACCCACCCGAA,2.18,3.86,3.99,0.89,4.24,1.86,0.0677,0.843
CCTACTGGGCCATTCAGAGGTCATTTATCATATG,3.73,3.91,2.73,1.47,3.27,3.12,1.45,4.04
CGAACTAGGTCATTGACAGGACAGTGAGTAGTAA,2.57,4.39,4.12,2.41,2.42,2.81,0.505,0.794
AGAATGAGGGTAAGATCAGGGAAACAGAATACAT,0.584,0.474,0.611,0.212,0.321,1.54,0.43,0.304
GCAGCTAGGTCAACTGATGGTCAGCTAAAGCTCG,3.08,5.02,5.33,0.798,2.52,2.6,0.305,-0.435
GGAACGAGGGCAAGTTGCTAGCAGAGTTTGATGG,1.37,1.23,2.1,2.26,0.745,0.911,-0.229,1.44
CCTTACGCGTCACTGACAGGTTATAGCATTTGGA,0.655,0.439,0.151,1,0.414,0.506,0.512,0.287
TGAATTAGGTTATAAGATCAGGGAACGTTGCAAA,-0.204,0.498,0.508,-0.196,0.503,0.533,0.0659,0.321
ATCGAAAGGTCGACGAGGTCAGTATACACCGTTT,4.63,5.73,5.72,2.48,5.75,4.67,2.54,4.57
TTACCAAGGTGAAGGTCGTTGACCCCTCTGTAGA,3.35,3.33,2.12,0.133,4.95,3.6,1.43,1.51
ACTGTTAGTTGACTTAGGGCAACCGATACGACGC,1.09,1.22,1.25,0.609,0.472,1.51,0.731,0.453
CCTCACGGGTCACTCCAGGTTATAGCATCGGAGT,3.09,4.28,4.2,1.49,4.07,4.79,0.721,1.94
GCGACTGGGGCATCAGCAGGTTACCGTAACTTAA,1.14,0.702,0.193,-0.433,0.309,1.03,-0.152,-0.576
TCGAGTAGTTTACCAATGGGGCATTCAGCTTTCT,0.239,-0.401,-0.51,0.878,-0.356,-0.217,-0.644,-0.305
AGAACGAGGTCAATGAGTTGATAGCACGGGTGGC,3.94,5.78,5.81,4.11,6.03,3.94,2.08,5.27
CGTCCAAGGTTAGAGAGGTCAGTGAATGCCGAGT,4.23,3.53,4.13,1.67,3.43,3.22,1.3,3.15
GCTAGTTGGTAAGTAAAAGGTCACACACCGGTCG,5.2,4.96,4.06,0.677,4.99,3.48,1.73,1.63
TTACCAAGGTGAGGGTCGTTGATCCCTCTGTAGA,0.945,0.785,0.443,-0.138,1.37,1.8,0.423,0.171
TCGAGTAGGTTACCAATGGGTCATTCAGCTTTCT,2.41,3.58,1.68,0.573,2.18,1.62,-0.434,0.102
